{"source": "paper PMC7819943", "about": "“Rice protein-binding microarrays: a tool to detect cis-acting elements near promoter regions in rice”", "note": "The full ranking holds about 35,000 sequences; the median of “fluorescence intensity (a.u.)” is about 10,000, and the highest 2% start at about 52,000. The full list was thinned out, with the highest values kept by preference.", "data": [{"biological_target": "T1, OsWOX13 (Oryza sativa, UniProt Q5QMM3 1-267)", "T1 sequence": "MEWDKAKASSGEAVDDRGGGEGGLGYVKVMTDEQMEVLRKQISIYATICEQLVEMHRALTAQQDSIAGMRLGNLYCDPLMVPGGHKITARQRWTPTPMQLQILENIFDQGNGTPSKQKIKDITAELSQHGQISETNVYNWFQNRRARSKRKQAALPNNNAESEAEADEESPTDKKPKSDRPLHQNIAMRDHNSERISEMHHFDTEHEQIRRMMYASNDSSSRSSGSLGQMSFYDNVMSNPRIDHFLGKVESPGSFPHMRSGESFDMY", "assay": "protein-binding microarray (RPBM); PBS, 2% BSA, 51.3 ng/ul salmon testes DNA, 50 uM zinc acetate, 200 nM TF, 25 C, 1 h; high values mean tight binding", "conditions": "protein: recombinant; tags: N-terminal polyhistidine and DsRed monomer fusion (pET32a); label: CyDye5-dUTP incorporated in the synthesized complementary strand; 3' TTTTT single-stranded linker to array surface; dsDNA, one strand shown", "summary_of_the_method": "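Ni–NTA purification followed expression in E. coli BL21-CodonPlus of transcription factors fused N-terminally to a polyhistidine tag and DsRed. At 200 nM in PBS with 2% BSA, salmon testes DNA and 50 µM zinc acetate, the protein was incubated for 1 h at 25 °C with a custom Agilent array that had been primer-extended with Cy5-dUTP and blocked with 2% BSA. After washing, the array was read on an Axon 4000B scanner. The binding signal is per-feature fluorescence intensity in arbitrary units.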", "values": [{"sequence": "CCTCATCCCTGATTGTGATTTTCTTTCCACACCACCCGGACGGAGTCACCTAGTGCAG", "binding signal": "19500 fluorescence intensity (a.u.)"}, {"sequence": "AGATTACATGATTGGAAATCTTTCACATATTTGTTTCAGGCGGAGTCACCTAGTGCAG", "binding signal": "51800 fluorescence intensity (a.u.)"}, {"sequence": "GGTTGTTAGCACATGATTAATTGTATTAAAACAACTTAAACGGAGTCACCTAGTGCAG", "binding signal": "3580 fluorescence intensity (a.u.)"}, {"sequence": "TAGATAGATAGATAGATATAGTTGGTGTGTTTGACCCTAGCGGAGTCACCTAGTGCAG", "binding signal": "36400 fluorescence intensity (a.u.)"}, {"sequence": "TCCCCTCTGATTAATTAATTAATTAATTAATTAGCTAAAACGGAGTCACCTAGTGCAG", "binding signal": "65500 fluorescence intensity (a.u.)"}, {"sequence": "TCGATTGACTGCATCTTTTCCTGAAAGTGAACATGCAGTGCGGAGTCACCTAGTGCAG", "binding signal": "32500 fluorescence intensity (a.u.)"}, {"sequence": "AAATTAAATTTTATTTGTTGAAAATAATATCATTGGATTGCGGAGTCACCTAGTGCAG", "binding signal": "6020 fluorescence intensity (a.u.)"}, {"sequence": "GATGTGATTGAAAGTTTGTGTGTGTATGACAGTTTGATGTCGGAGTCACCTAGTGCAG", "binding signal": "61700 fluorescence intensity (a.u.)"}, {"sequence": "GTGCAATTTAACTCCATAAATTACTTTCAGAAATGTGCAGCGGAGTCACCTAGTGCAG", "binding signal": "11300 fluorescence intensity (a.u.)"}, {"sequence": "GGAAAGACAGATTGAAGAAGCTGGGGTTCAAACCCAGGATCGGAGTCACCTAGTGCAG", "binding signal": "10300 fluorescence intensity (a.u.)"}, {"sequence": "GTGAAAATGATTGGTCTTTTGATTAACATATGCAGCTTATCGGAGTCACCTAGTGCAG", "binding signal": "53300 fluorescence intensity (a.u.)"}, {"sequence": "TCCCTGAATTTTAGGAGTGATTGGACCTAAAGTTGAGGAGCGGAGTCACCTAGTGCAG", "binding signal": "17200 fluorescence intensity (a.u.)"}, {"sequence": "ATGTTCTTTCTTGATTAGACCATCTGATGCTTTGCGCAGTCGGAGTCACCTAGTGCAG", "binding signal": "4480 fluorescence intensity (a.u.)"}, {"sequence": "TTAATTGGATATATGATGTTGCAAATTTGCCTATTCAGAACGGAGTCACCTAGTGCAG", "binding signal": "27000 fluorescence intensity (a.u.)"}, {"sequence": "CAAAATTATCTAATTGATGACTATTTCTAAATACACATCACGGAGTCACCTAGTGCAG", "binding signal": "41800 fluorescence intensity (a.u.)"}, {"sequence": "ACTTGTATATTTGTGGATTGATACATTACATATTGATCTACGGAGTCACCTAGTGCAG", "binding signal": "5160 fluorescence intensity (a.u.)"}, {"sequence": "ATTAAATAATTTCTTTGATAAAATTGTTTTGCAGGCATATCGGAGTCACCTAGTGCAG", "binding signal": "22300 fluorescence intensity (a.u.)"}, {"sequence": "TACAATCTGATTAATTAATTAGCACGGAAAATAATGTCAACGGAGTCACCTAGTGCAG", "binding signal": "59200 fluorescence intensity (a.u.)"}, {"sequence": "ATCCAATCATTTCAAAACGTATTCCTCAGCACATTAAACGCGGAGTCACCTAGTGCAG", "binding signal": "19400 fluorescence intensity (a.u.)"}, {"sequence": "GACTAAATTTTAATCCCTATCACATCGGATATTTGACACTCGGAGTCACCTAGTGCAG", "binding signal": "7230 fluorescence intensity (a.u.)"}, {"sequence": "TCGTAAATTAATTATTAATAATATACTAATGGTATCCCCACGGAGTCACCTAGTGCAG", "binding signal": "53900 fluorescence intensity (a.u.)"}, {"sequence": "ATGTACTTAATTCAATTTGTCAAAAGAATTATGTATCCCTCGGAGTCACCTAGTGCAG", "binding signal": "3990 fluorescence intensity (a.u.)"}, {"sequence": "TTGATTGAAATTGGAGATGATGTGACTGAAAAGTTGTGTGCGGAGTCACCTAGTGCAG", "binding signal": "41800 fluorescence intensity (a.u.)"}, {"sequence": "CTGAGATGCTAATTGTGTGTACACTGTTGAGCACATTTGACGGAGTCACCTAGTGCAG", "binding signal": "3680 fluorescence intensity (a.u.)"}, {"sequence": "ATTACGTAATTAATTAAAATACAAATTTCAGCATCCTTACCGGAGTCACCTAGTGCAG", "binding signal": "42300 fluorescence intensity (a.u.)"}, {"sequence": "TTAATTGATTGAATCACATCCTTCCGGATTGTTTTGATCCCGGAGTCACCTAGTGCAG", "binding signal": "40800 fluorescence intensity (a.u.)"}, {"sequence": "CATGATTTGACAATATGGTGATACAGTAAATATTTGCTAACGGAGTCACCTAGTGCAG", "binding signal": "40600 fluorescence intensity (a.u.)"}, {"sequence": "ATTGATGGGTACATTGAGATGGAGCTGTTTGGACAAGTTGCGGAGTCACCTAGTGCAG", "binding signal": "7520 fluorescence intensity (a.u.)"}, {"sequence": "ATCAATCTCAATGGTTAAATGATTGATCTATCATAATTCACGGAGTCACCTAGTGCAG", "binding signal": "22100 fluorescence intensity (a.u.)"}, {"sequence": "GAGAAATGGTAATTTAGCATGCTTATATATTGAGGTTTAGCGGAGTCACCTAGTGCAG", "binding signal": "8510 fluorescence intensity (a.u.)"}, {"sequence": "CGTTAATCGTTGTGATTGATGTCGGATATGTTTGCCACCACGGAGTCACCTAGTGCAG", "binding signal": "58600 fluorescence intensity (a.u.)"}, {"sequence": "TCATGAAATTAATAGGATGCCACGTCGACTTGGTTGTTCCCGGAGTCACCTAGTGCAG", "binding signal": "3510 fluorescence intensity (a.u.)"}, {"sequence": "TTAATTACAAATTGATTTGATCACGTAGATAATTACATCACGGAGTCACCTAGTGCAG", "binding signal": "62000 fluorescence intensity (a.u.)"}, {"sequence": "CATTTGCTAATGATGGATTAATTAGGCTTAATAAATTTGTCGGAGTCACCTAGTGCAG", "binding signal": "19900 fluorescence intensity (a.u.)"}, {"sequence": "GGTTTATTCAATTATGAAATTTTACTCCCCTATGTACTAACGGAGTCACCTAGTGCAG", "binding signal": "11100 fluorescence intensity (a.u.)"}, {"sequence": "GATTAATTAGGCTTCATAAATTCGTCTCGCAGTTTACAGGCGGAGTCACCTAGTGCAG", "binding signal": "30800 fluorescence intensity (a.u.)"}, {"sequence": "GTCCCAATGATTGCCAGCCCCGGTGGACGGGTGTAGAAGCCGGAGTCACCTAGTGCAG", "binding signal": "38100 fluorescence intensity (a.u.)"}, {"sequence": "CGTACCAGCTGATTGATGGTGTCACTCACCAAATGTTCTTCGGAGTCACCTAGTGCAG", "binding signal": "34300 fluorescence intensity (a.u.)"}, {"sequence": "CAGATGTGACTGGTATATATTGAAAGGTGCGAGGCACTGGCGGAGTCACCTAGTGCAG", "binding signal": "9620 fluorescence intensity (a.u.)"}, {"sequence": "ATATAAATATTAGTAATCAATTGAGGGAACATTTGATTTGCGGAGTCACCTAGTGCAG", "binding signal": "11300 fluorescence intensity (a.u.)"}, {"sequence": "TTAATTACTATCATTAGTGTTAAGTATATATTAACTAATGCGGAGTCACCTAGTGCAG", "binding signal": "25900 fluorescence intensity (a.u.)"}, {"sequence": "TAAATTTTGACTGATAAGTATAAGTATAAGCGAAAAGATTCGGAGTCACCTAGTGCAG", "binding signal": "12400 fluorescence intensity (a.u.)"}, {"sequence": "ACTAAAATTTGATAAAATTTATTTTGCCTATAATATAAACCGGAGTCACCTAGTGCAG", "binding signal": "6120 fluorescence intensity (a.u.)"}, {"sequence": "TTTACTAAGCAATCAAGATAACCTGATGTGCCTATCCATCCGGAGTCACCTAGTGCAG", "binding signal": "10200 fluorescence intensity (a.u.)"}]}]}
